Screening data deposited in PubChem BioAssay by National Center for Advancing Translational Sciences (NCATS).
JMJD2A Tudor: inhibitors of human JMJD2A Tudor domain. O75164. AlphaScreen JMJD2A-Tudor / H3K4me3 peptide binding. Potency, µM (highest dose often 114 µM), inactives show top-dose activity change, negative = inhibition, usual class: inhibitors. 4.4% of 390,000 active. AID 504339; note: % is set by controls: 0 for no effect and ±100 for the full control effect; nearly all actives have a fitted effect of over 50% in size
HP1b binding inh: blocks HP1-beta chromodomain binding to methylated histone tails; AID 540317; 0.56% of 390,000 active; P83916; Potency, µM (titrated, usually from 114 µM), inactives show top-dose activity change, negative = inhibition, usual class: inhibitors; AlphaScreen HP1-beta / biotin-H3K9me3 peptide binding; note: nearly all actives have a fitted effect of over 70% in size
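AlphaScreen: HP1-beta (50 nM) preformed 30 min with biotin-H3(1-18)K9me3 peptide (50 nM) in PBS pH 7.4, 0.01% Tween-20. Compound added for 30 min at RT, then streptavidin donor/nickel chelate acceptor beads (10 ug/mL) for 30 min.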
PLK1 PBD block: blocks phosphopeptide binding to human PLK1 polo-box domain | P53350 | 2.8% of 360,000 active | Plk1 PBD binding of FITC phosphopeptide, fluorescence polarization | Potency, µM, without a hit: max response, negative = inhibition, most hits filed as inhibitors; note: series mostly up to about 57 µM; % is set by controls: 0 for no effect and ±100 for the full control effect; nearly all actives have a fitted effect of over 65% in size
BAZ2B inh: BAZ2B (human) inhibition. Q9UIF8. AlphaScreen BAZ2B-H3K14Ac peptide displacement. Potency, µM (series often up to 114 µM), inactives show at the highest dose activity change, negative = inhibition, usual class: inhibitors. 4.4% of 360,000 active. AID 504333; note: % is set by controls: 0 for no effect and ±100 for the full control effect; nearly all actives have a fitted effect of over 60% in size
Target sequence (Q9UIF8 whole entry, looked up): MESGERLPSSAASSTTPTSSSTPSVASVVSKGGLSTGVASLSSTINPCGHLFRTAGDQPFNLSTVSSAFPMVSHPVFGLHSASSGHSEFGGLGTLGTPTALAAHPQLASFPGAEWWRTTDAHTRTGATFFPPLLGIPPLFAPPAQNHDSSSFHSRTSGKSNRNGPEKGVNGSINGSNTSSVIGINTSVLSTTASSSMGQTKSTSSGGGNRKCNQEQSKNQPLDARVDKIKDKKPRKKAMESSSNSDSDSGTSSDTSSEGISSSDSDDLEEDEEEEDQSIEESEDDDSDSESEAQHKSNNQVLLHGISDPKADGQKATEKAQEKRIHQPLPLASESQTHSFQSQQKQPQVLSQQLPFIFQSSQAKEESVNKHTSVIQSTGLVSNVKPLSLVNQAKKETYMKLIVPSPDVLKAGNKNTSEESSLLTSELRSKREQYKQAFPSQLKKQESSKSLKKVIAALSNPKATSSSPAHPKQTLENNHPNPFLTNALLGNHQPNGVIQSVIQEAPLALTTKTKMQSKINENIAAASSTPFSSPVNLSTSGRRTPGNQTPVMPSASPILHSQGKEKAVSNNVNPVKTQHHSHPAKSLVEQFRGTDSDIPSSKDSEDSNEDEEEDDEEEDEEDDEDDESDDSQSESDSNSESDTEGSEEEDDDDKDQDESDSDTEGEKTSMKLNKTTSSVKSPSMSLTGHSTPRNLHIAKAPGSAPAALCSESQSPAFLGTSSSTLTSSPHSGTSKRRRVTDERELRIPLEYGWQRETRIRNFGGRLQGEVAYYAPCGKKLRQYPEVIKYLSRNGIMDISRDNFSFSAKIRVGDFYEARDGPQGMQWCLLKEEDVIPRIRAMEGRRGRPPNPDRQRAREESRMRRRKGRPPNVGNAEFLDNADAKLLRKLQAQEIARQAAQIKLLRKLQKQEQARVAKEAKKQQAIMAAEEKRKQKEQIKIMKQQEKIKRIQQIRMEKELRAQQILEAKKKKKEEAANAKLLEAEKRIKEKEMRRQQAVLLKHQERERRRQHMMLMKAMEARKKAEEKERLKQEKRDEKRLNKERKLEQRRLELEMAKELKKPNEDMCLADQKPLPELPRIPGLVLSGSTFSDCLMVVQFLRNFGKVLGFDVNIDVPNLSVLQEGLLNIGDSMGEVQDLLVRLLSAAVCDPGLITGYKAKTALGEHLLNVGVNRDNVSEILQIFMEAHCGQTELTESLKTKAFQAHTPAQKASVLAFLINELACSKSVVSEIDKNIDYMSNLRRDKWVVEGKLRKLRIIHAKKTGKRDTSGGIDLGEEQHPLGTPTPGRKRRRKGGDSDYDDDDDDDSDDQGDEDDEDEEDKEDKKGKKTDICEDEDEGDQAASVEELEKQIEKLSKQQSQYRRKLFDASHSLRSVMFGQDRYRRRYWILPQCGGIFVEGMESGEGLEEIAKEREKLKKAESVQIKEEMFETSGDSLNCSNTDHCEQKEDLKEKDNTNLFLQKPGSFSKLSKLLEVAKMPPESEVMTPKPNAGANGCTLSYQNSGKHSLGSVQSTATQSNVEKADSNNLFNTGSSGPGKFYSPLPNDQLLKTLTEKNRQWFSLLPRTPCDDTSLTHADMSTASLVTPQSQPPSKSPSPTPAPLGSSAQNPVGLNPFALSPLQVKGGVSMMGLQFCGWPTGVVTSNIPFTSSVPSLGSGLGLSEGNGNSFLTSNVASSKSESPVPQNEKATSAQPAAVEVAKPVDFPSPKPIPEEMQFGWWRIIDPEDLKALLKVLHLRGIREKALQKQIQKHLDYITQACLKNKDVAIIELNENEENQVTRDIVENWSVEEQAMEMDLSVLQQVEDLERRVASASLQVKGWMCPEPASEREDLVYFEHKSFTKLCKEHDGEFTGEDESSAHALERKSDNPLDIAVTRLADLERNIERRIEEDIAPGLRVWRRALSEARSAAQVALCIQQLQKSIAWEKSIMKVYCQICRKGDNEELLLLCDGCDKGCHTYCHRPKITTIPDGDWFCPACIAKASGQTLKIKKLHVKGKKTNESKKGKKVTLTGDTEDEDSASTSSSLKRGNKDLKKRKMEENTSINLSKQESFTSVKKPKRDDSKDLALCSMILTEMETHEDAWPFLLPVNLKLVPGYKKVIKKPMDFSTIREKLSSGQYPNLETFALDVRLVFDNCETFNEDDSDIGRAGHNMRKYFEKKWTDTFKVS
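Compounds, titrated to a top concentration of 110 uM, were incubated 30 min at room temperature with preformed BAZ2B/acetyl-K14 H3 peptide complex (50 nM each). Proximity signal was measured by AlphaScreen after 20 min with beads.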
VDR inhibitor: vitamin D3 receptor (human) inhibition; P11473; Potency, µM, inactives show max response, negative = inhibition, actives largely listed as inhibitors; VDR-SRC2-3 peptide fluorescence polarization, 2 h; 0.93% of 400,000 active; note: % is set by controls: 0 for no effect and ±100 for the full control effect
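VDR–SRC2-3 interaction, FP format. Cmpds 23 nl via pintool, brief spin, 2 h ambient incubation.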
L3MBTL1 inh: inhibitors of human L3MBTL1; Q9Y468; AlphaScreen L3MBTL1–H3K9me1 peptide binding; Potency, µM (series often up to 57.1 µM), without a hit: at the highest dose activity, negative = inhibition, hits mostly inhibitors; 0.66% of 230,000 active; AID 485360; note: % is set by controls: 0 for no effect and ±100 for the full control effect; nearly all actives have a fitted effect of over 60% in size
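L3MBTL1 (50 nM) pre-complexed 30 min with biotinylated H3(1-15)K9me1 peptide (75 nM), then compounds added for 30 min at room temperature; AlphaScreen streptavidin donor/nickel chelate acceptor beads (10 ug/mL final) read after 30 min dark incubation.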
* hit, by the source's call; u = inconclusive; x = no result given; [ ] = dose if it differs, or a comment. An excerpt weighted towards active compounds, which were near 6.9% of everything screened. Calls come from the whole dose curve; as a rule, active = well fitted curve in the direction sought with a large enough effect; inconclusive = small, poorly fitted or top-dose-only effect, or another doubt; inactive = no such curve, though single readings can be large; an effect the other way counts as inactive or inconclusive. Potency is the fitted concentration of half-maximal effect.

SMILES | JMJD2A Tudor | HP1b binding inh | PLK1 PBD block | BAZ2B inh | VDR inhibitor | L3MBTL1 inh
O=C(OCC(=O)N1CCN(C(=O)c2ccco2)CC1)c1cc(-c2ccco2)nc2ccccc12 | 39.8µM* | 31.6µM* | u | 20µM* | -27.4% | 8.91µM*
COc1ccc(-n2c(-c3ccc(Cl)cc3Cl)n[nH]c2=S)c(OC)c1 | 12.6µM* | 4.4% | 23.8µM* | -31.3% | u | -8.1%
CC(=O)c1cccc(NC(=O)C(C)OC(=O)Cc2c[nH]c3ccccc23)c1 (centres undefined) | -22.1% | -3.2% | -7.5% | -3.8% | -4.0% | -4.5%
Cc1cc(Br)ccc1NC(=O)c1cc2c(s1)-c1ccccc1SC2 | 3.4% | 46.7% | x | 18.4% | -9.6% | x
CSc1ccccc1-c1nnc(NC(=O)Cc2ccccc2)o1 | 2.9% | 45.4% | -3.4% | -12.6% | 9.3% | x
O=S(=O)(c1ccccc1)N(c1ccccc1)S(=O)(=O)c1ccccc1 | 2.1% | 55.3% | 4.4% | x | -3.2% | x
COc1cc(/C=N/n2c(-c3ccccc3)n[nH]c2=S)cc(OC)c1O | 3.16µM* | -13.4% | -4.6% | -11.8% | 18.9% | -7.4%
O=C(O)CNC(=O)CCCn1nnc2ccccc2c1=O | 1.4% | 30.9% | 7.8% | 5.8% | 12.0% | 11.3%
CCOC(=O)c1sc(N=NC2=C(O)CC(C)(C)CC2=O)c(C(=O)OCC)c1C | -16.5% | 18.2% | -4.2% | -21.9% | 8.5% | 5.6%
Cc1ccc(NC(=O)CNCCCN2CCOCC2)cc1S(=O)(=O)N1CCCCC1 | 17.8µM* | u | -3.3% | 50.1µM* | 3.4% | -19.8%
Cn1c(-c2sc3ccccc3c2Cl)n[nH]c1=S | 22.4µM* | -27.5% | -22.0% | -11.7% | 15.4% | x
OCCN(Cc1ccccc1)CC1CC2C=CC1C2 (centres undefined) | 3.16µM* | -51.4% | -2.8% | u | 0.3% | x
CC(=O)c1ccc(NC(=O)CSc2nc(C3CCCC3)nc3c2c(=O)n(C)c(=O)n3C)cc1 | 2.3% | 21.8%[57 µM] | x | 3.8% | 14.1% | x
Clc1ccc(OCCCNCc2ccccc2)c2ccccc12 | 28.2µM* | u | -6.0% | 50.1µM* | -11.5% | -2.4%
CSc1ccccc1NC(=O)CN1CCN(S(=O)(=O)c2ccccc2[N+](=O)[O-])CC1 | -30.8% | 16.5% | 3.6% | 0.8% | -14.2% | -3.3%
CCn1c(-c2nn(-c3ccc(C)cc3)ccc2=O)n[nH]c1=S | 7.94µM* | 30.0% | -7.8% | -38.0% | -3.1% | -6.2%[11.4 µM]
N#CC(c1ccccc1)c1ccc2c(C(F)(F)F)cc(C(F)(F)F)nc2n1 (centres undefined) | 44.7µM* | 14.1µM* | -5.9% | 10µM* | -2.9% | x
CC1(C)Cc2ccccc2C(/C(=N\Nc2cccc(Cl)c2)C(N)=O)=N1 | 35.5µM* | u | -3.9% | 25.1µM* | -13.8% | u
O=C(c1ccc([N+](=O)[O-])cc1)N1CCN(C(=O)c2cccs2)CC1 | -9.7% | 7.1% | -15.9% | -4.4% | -20.5% | 0.1%
COc1ccccc1C(=O)NCCC(=O)NCC(c1ccccc1)N(C)C (centres undefined) | -2.1% | 28.4% | 0.6% | -32.8% | -1.0% | x
CC1=C(/C=C/C(C)=C/C=C/C(C)=C/C(=O)Nc2ccc(O)cc2)C(C)(C)CCC1 | 50.1µM* | u | -9.4% | -31.2% | -6.7% | -4.1%
S=c1ncc2[nH]c(=S)[nH]c2[nH]1 | 11.2µM* | u | 1.68µM* | x | 31.6µM* | x
C[n+]1c(-c2ccccc2)cc2c(=Cc3ccccc3)c3ccccc3n21 | 39.8µM* | u | 3.77µM* | x | u | x
CCOC(=O)C1CCN(C(=O)c2ccc(SC)cc2OC)CC1 | -24.4%[11.4 µM] | -16.2% | 29.9µM* | 4.6% | 9.2% | x
O=C(CSc1nccn(-c2cccc(F)c2)c1=O)Nc1ccc(Cl)cc1F | -5.6% | 12.7% | u | -34.7% | 89.1µM* | x
SMILES | JMJD2A Tudor | HP1b binding inh | PLK1 PBD block | BAZ2B inh | VDR inhibitor | L3MBTL1 inh
O=C(CCS(=O)(=O)c1nc(-c2ccc3c(c2)OCO3)cc(C(F)(F)F)n1)Nc1ccccc1F | -9.6% | 36.8% | x | 13.8% | 39.8µM* | x
O=S(=O)(/C=C/C=C/S(=O)(=O)c1ccccc1)c1ccccc1 | -6.9% | 56.2% | 2.67µM* | x | u | x
Cn1nc(OCC(=O)O)cc1C(F)(F)F | -19.4% | 17.1% | -3.9% | -19.9% | 5.6% | -1.0%
COc1ccc(NC(=O)CCS(=O)(=O)c2ccc3nc(C)sc3c2)cc1OC | -8.2% | 33.2% | -6.5% | u | 16.2% | 4.9%
CN(C)c1ccc(N=Nc2ccc(S(=O)(=O)O)cc2)c2ccccc12 | 35.5µM* | u | u | 10µM* | -6.6% | x
CCOc1ccc(-c2nc(C#N)c(N3CCN(CC)CC3)o2)cc1 | u | -7.7% | -1.6% | u | -5.8% | -11.9%
NS(=O)(=O)c1ccc(-c2ccc(/C=C3\NC(=S)NC3=O)o2)cc1 | 25.1µM* | u | u | 50.1µM* | 79.4µM* | 12.6µM*
CCN(Cc1ccccc1)c1ncnc2c1cnn2-c1ccc(F)cc1 | 56.3% | 100.4% | x | 82.9% | 11.0% | x
O=C(O)CSc1nnc2c(n1)[nH]c1ccccc12 | -4.5%[57.1 µM] | 0.2% | 23.8µM* | -32.7% | -17.9% | u
Cc1ccc(-n2nc3c(c2NC(=O)C(C)(C)C)CS(=O)(=O)C3)cc1 | 7.2% | 20.8%[57 µM] | 0.5% | -3.2% | -16.2% | x
C/C(=N\Nc1nc2ccccc2[nH]1)c1ccccn1 | x | x | x | 20µM* | x | x
O=C(O)/C(=C\c1ccc(Br)cc1)c1ccc(S(=O)(=O)N2CCCCC2)s1 | -30.5% | 10.2% | u | u | -11.0% | -29.8%
S=C(Nc1ccccn1)c1ccccn1 | 5.01µM* | 12.6µM* | 26.7µM* | 10µM* | -3.2% | x
O=C(OCCN1C(=O)c2cccc3c(N4CCOCC4)ccc(c23)C1=O)c1ccccc1Cl | 71.9% | 140.8% | u | 75.8% | 8.4% | 92.5%
O=C(COc1ccc(/C=N/NC(=O)C(=O)N2CCCCCC2)cc1)Nc1ccccc1Cl | -31.3% | -13.7% | 2.6% | -32.7% | 5.6% | 3.7%
Cc1c(C#N)c(NC(=O)C(C)C)n(Cc2ccccc2)c1C | 3.4% | 26.9% | 8.5% | u | 23.5% | -2.1%
CCCCCOC(=O)Cn1c(=O)oc2ccc(C)cc21 | 38.3% | 76.6% | -4.8% | 36.5% | -7.4% | 24.4%
CCN(CC)c1ccc(/C=N/Nc2ccc(C)cc2)c(O)c1 | -1.4% | 20.5% | u | 44.7µM* | -10.6% | u
